Test results published in PubChem BioAssay AID651679 (Broad Institute, 2012).
The other results are listed elsewhere or left out. A number with no mark means an inactive call. How the calls were made is not given here.

Biological target: Adenosylmethionine-8-amino-7-oxononanoate aminotransferase (Mycobacterium tuberculosis (strain ATCC 25618 / H37Rv)) (UniProt P9WQ81)
Test: Mtb BioA enzyme inhibitors, dose response, biochemical, plate reader, cherry-pick samples, set 03 (AID 651679);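 further: top concentration of the dilution series was 10 µM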
Details: purified BioA enzyme

Adenosylmethionine-8-amino-7-oxononanoate aminotransferase (Mycobacterium tuberculosis (strain ATCC 25618 / H37Rv)), sequence (P9WQ81 whole entry, looked up): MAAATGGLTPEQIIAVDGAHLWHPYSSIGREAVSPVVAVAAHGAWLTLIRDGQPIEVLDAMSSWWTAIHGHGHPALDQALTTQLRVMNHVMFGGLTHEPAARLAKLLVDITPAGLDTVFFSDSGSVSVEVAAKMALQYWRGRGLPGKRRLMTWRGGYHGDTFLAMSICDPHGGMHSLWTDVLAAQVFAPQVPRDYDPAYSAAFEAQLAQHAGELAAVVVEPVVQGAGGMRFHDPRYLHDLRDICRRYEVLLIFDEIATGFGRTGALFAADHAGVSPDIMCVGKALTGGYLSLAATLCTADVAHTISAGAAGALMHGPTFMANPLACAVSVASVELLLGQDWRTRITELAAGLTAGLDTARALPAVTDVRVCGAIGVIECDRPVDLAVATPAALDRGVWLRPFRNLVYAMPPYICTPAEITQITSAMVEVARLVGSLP

Question: For `Cc1nc2nc(SCC(=O)NCc3ccco3)nn2c(C)c1Cc1ccccc1`, which max activity is on record?
Answer: The max activity was -11.9% [at 0.16 µM].

Question: With `Cc1ccc(Cc2c(C)nc3nc(SCC(=O)NCCN4CCOCC4)nn3c2C)cc1` as the compound, how does the max activity read?
Answer: The max activity was -9.07%.

Question: With `C=C(C)CSc1nc(N)c2c3c(sc2n1)CCC3` as the compound, how does the max activity read?
Answer: Its max activity is -5.78%.

Question: `COCCNC(=O)C[C@H]1CC[C@@H]2[C@H](COc3ccc(NC(=O)Nc4cccc(F)c4)cc3C(=O)N2C)O1` was tested. Which max activity did it give?
Answer: Its max activity is 9.1%.

Question: For `CC(=O)CSc1nnc(CSc2ncccn2)n1C1CCCCC1`, which max activity is on record?
Answer: The max activity was 4.14%.

Question: With `Cc1c(OC(C)C(=O)NCC2CCC(C(=O)O)CC2)ccc2c1oc(=O)c1ccccc12` (stereo not given) as the compound, how does the max activity read?
Answer: The max activity was -6.87% [at 0.3 µM].

Question: For `COc1cc(-c2n[nH]c(=S)n2Cc2ccccc2)cc(OC)c1OC`, which max activity is on record?
Answer: The max activity was -6.94% [at 0.6 µM].

Question: Which max activity does the source give for `Cc1c2cnn(CC(=O)NCc3ccccn3)c(=O)c2c(C)n1Cc1ccc(Cl)cc1` here?
Answer: Its max activity is -3.46% [at 10 µM].

Question: How did the max activity turn out when `Cn1c(=O)c2c(nc(OCc3cccnc3)n2Cc2ccccc2)n(C)c1=O` was run?
Answer: Its max activity is -7.11% [at 0.3 µM].

Question: With `CCC(CO)Oc1cc(NC(=O)c2cccc(F)c2)c2ncn(C(C)C)c2c1` (stereo not given) as the compound, how does the max activity read?
Answer: The max activity was -8.92%.

Question: Which max activity does the source give for `O=c1[nH]c(N2CCN(Cc3ccc4c(c3)OCO4)CC2)nc2c1CCCC2` here?
Answer: Its max activity is -3.93% [at 5 µM].

Question: With `CC(=O)c1ccc(N2CCN(C(=O)c3ccc4nc[nH]c4c3)CC2)cc1` as the compound, how does the max activity read?
Answer: Its max activity is 5.95% [at 10 µM].

Question: How did the max activity turn out when `Cc1nc(=O)c(-c2ccccc2)c(C)n1-c1ccc(Br)cc1` was run?
Answer: The max activity was -5.48% [at 0.08 µM].

Question: With `O=C(CSc1n[nH]c(-c2cccnc2)n1)Nc1ccnc2ccccc12` as the compound, how does the max activity read?
Answer: Its max activity is -8.45%.

Question: With `C=CCn1c(SCc2c(C(=O)OC)sc(N)c2C(=O)OC)nnc1-c1ccc(Cl)cc1` as the compound, how does the max activity read?
Answer: Its max activity is -8.75%.

Question: How did the max activity turn out when `CS(=O)(=O)N1[C@H](C(=O)NCc2ccncc2)[C@@H](CO)[C@@H]2Cn3c(ccc(C4=CCCCC4)c3=O)[C@@H]21` was run?
Answer: The max activity was 4.42%.

Question: For `CC1(C)CC(=O)C=C(c2ccc3ncccc3c2)C1`, which max activity is on record?
Answer: Its max activity is -6.7%.

Question: How did the max activity turn out when `CCCOc1ccc2c3c(c(=O)oc2c1OCCC)CCC3` was run?
Answer: The max activity was 12.3% [at 1.2 µM].

Question: For `CC(=O)O[C@]1(C(C)=O)CC[C@H]2[C@@H]3C=C(C)C4=CC(=O)CC[C@]4(C)[C@H]3CC[C@@]21C`, which max activity is on record?
Answer: Its max activity is -6.47% [at 0.6 µM].

Question: With `O=C(c1ccncc1)N1CC[C@@H]2[C@H]1c1cc(Br)ccc1N[C@@H]2CO` as the compound, how does the max activity read?
Answer: Its max activity is -4.43%.
